Active and inactive are the calls of the source. Unless noted, how the calls were made is not given here.
Legend:
[1] = resazurin metabolic signal in HepG2 cells – cell-based, resazurin fluorescence, 24 h, PK04 Diversity Set, profiling panel (AID 1172); details: HepG2 viability, higher = more signal
[2] = budding yeast growth changes without added modifier – OD600, strain BY4716, 24 h, basal condition, primary screen (AID 1173); details: S. cerevisiae BY4716 growth, OD600, 24 h; higher = more signal, called active from +8 up or from −8 down
[3] = viability profiling in MM1S myeloma cells – cell-based, resazurin fluorescence, basal, 24 h, PK04 Diversity Set, profiling panel (AID 1174); details: higher = more signal, called active from +8 up or from −8 down;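 further: MM1S multiple myeloma cell line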
[4] = biological target: Dihydroorotate dehydrogenase (quinone), mitochondrial (Plasmodium falciparum (isolate 3D7)) (UniProt Q08210); test: inhibition of P. falciparum DHODH – biochemical, C-terminal His tag, absorbance 600 nm, primary screen (AID 1175); details: PfDHODH enzyme, DCIP absorbance 600 nm; higher = more signal, called active from +8 up or from −8 down;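 further: recombinant parasite enzyme with a five histidine tag at its C terminus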
Sequence of Dihydroorotate dehydrogenase (quinone), mitochondrial (Plasmodium falciparum (isolate 3D7)) (Q08210 whole entry, looked up): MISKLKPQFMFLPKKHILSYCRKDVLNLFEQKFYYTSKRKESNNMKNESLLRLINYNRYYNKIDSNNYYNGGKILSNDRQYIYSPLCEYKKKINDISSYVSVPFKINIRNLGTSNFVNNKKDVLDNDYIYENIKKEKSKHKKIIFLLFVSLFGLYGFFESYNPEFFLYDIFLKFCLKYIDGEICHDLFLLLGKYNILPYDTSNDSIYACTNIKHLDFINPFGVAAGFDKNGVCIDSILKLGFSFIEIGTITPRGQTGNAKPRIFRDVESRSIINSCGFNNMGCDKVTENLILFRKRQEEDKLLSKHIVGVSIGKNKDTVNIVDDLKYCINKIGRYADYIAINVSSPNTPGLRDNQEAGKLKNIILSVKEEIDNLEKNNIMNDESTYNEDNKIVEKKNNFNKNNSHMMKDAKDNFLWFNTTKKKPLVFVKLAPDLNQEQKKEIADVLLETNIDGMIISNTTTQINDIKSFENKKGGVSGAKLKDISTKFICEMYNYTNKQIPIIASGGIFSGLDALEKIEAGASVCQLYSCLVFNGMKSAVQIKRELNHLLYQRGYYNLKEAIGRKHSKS

[5] = inhibition of PAO1 biofilm formation – strain PAO1, LB-PBS medium, absorbance 600 nm, primary screen (AID 1176); details: P. aeruginosa PAO1 growth/biofilm, A600, 12 h; higher = more signal
[6] = growth modulation of vineyard yeast isolate – strain RM11-1a, OD600, basal, 24 h, primary screen (AID 1177);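 further: cultures grown under basal conditions with no added stressor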; details: S. cerevisiae RM11-1a growth, OD600, 24 h; higher = more signal, called active from +8 up or from −8 down
[7] = growth of efflux-deficient E. coli DRC39 – strain DRC39, OD650, 24 h, E. coli filamentation inducers, primary screen (AID 1178);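 further: growth measured as culture turbidity by optical density at 650 nm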; details: E. coli DRC39 acrAB, higher = more signal, called active from +8 up or from −8 down
[8] = growth of efflux-deficient E. coli DRC39 – strain DRC39, OD650, 48 h, E. coli filamentation inducers, primary screen (AID 1179);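 further: screen aims at cell division blockers that make cells filament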; details: E. coli DRC39 delta-acrAB growth, higher = more signal, called active from +8 up or from −8 down
[9] = viability profiling in RPMI8226 myeloma cells – cell-based, resazurin fluorescence, basal, 24 h, PK04 Diversity Set, profiling panel (AID 1180); details: higher = more signal;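 further: RPMI8826 multiple myeloma cell line at 5000 cells per well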
[10] = biological target: E3 ubiquitin-protein ligase XIAP (Homo sapiens) (UniProt P98170); test: small molecules binding XIAP protein – biophysical, small-molecule microarray, fluorescence 635 nm, primary screen (AID 1181); details: higher = more signal;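 further: score merges 667 nm emission and signal to noise over triplicate slides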
Sequence of E3 ubiquitin-protein ligase XIAP (Homo sapiens) (P98170 whole entry, looked up, the tested form may be a part): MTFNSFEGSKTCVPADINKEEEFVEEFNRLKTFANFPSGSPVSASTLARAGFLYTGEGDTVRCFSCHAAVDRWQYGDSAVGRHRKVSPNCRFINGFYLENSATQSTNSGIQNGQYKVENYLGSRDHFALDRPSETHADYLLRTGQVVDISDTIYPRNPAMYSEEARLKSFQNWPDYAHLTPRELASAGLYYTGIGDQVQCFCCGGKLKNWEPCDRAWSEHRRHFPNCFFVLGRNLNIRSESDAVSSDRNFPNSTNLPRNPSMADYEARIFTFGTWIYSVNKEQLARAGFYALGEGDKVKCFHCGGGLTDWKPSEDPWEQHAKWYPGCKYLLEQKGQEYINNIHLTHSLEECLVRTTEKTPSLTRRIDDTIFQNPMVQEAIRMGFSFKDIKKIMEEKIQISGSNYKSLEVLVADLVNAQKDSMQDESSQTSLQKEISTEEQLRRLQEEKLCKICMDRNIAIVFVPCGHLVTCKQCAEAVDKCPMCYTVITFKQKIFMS

[11] = system: XIP peptide (Xip251-270) binding; test: XIP fragment 251-270 binding compounds – biochemical, small-molecule microarray, fluorescence 635/667 nm, 0.1 µg/mL protein, primary screen (AID 1182); details: fluorescent protein binding, 635 nm, higher = more signal, called active from +8 up or from −8 down
XIP peptide (Xip251-270) = test: compounds binding XIP fragment 251-270 – biochemical, small-molecule microarray, fluorescence 635/667 nm, 0.5 µg/mL protein, primary screen (AID 1183); details: fluorescence 635 nm, higher = more signal
[12] = blood-stage malaria parasite viability loss – strain 3D7, DAPI fluorescence, 100 nL, primary screen (AID 1184);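 further: parasites grown inside human red blood cells in medium with human serum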; details: P. falciparum 3D7 growth, 3 d, higher = more signal
[13] = biological target: Homeobox protein Hox-A13 (Mus musculus) (UniProt Q62424); test: disruptors of Hoxa13 oligonucleotide interaction – biochemical, fluorescence polarization, labeled oligonucleotide, primary screen (AID 1185); details: Hoxa13:DNA binding, 15 min, higher = more signal, called active from +8 up or from −8 down
Sequence of Homeobox protein Hox-A13 (Mus musculus) (Q62424 whole entry, looked up): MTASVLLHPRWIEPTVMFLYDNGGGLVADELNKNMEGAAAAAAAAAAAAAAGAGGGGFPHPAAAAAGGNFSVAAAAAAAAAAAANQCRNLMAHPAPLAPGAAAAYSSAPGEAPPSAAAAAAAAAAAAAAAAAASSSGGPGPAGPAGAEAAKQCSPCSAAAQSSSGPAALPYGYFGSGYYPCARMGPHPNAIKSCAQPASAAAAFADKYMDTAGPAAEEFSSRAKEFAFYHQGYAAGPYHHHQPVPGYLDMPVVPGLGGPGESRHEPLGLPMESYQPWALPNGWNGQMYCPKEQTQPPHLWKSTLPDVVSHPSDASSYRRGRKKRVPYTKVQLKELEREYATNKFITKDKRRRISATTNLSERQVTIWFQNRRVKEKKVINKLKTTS

[14] = blockers of DNA damage checkpoint Chk1 activation – imaging, HeLa, hydroxyurea, phospho-Chk1 antibody, percent positive cells, primary screen (AID 1186); details: hydroxyurea-induced phospho-Chk1 immunofluorescence imaging, higher = more signal
[15] = blockers of DNA damage checkpoint Chk1 activation – imaging, HeLa, hydroxyurea, phospho-Chk1 nuclear intensity, primary screen (AID 1187); details: hydroxyurea-induced phospho-Chk1 immunofluorescence imaging, higher = more signal

Compound	z-score [1]	z-score [2]	z-score [3]	composite z-score [4]	z-score [5]	z-score [6]	z-score [7]	z-score [8]	z-score [9]	composite z-score [10]	composite z-score [11]	composite z-score (XIP peptide (Xip251-270))	z-score [12]	z-score [13]	z-score [14]	z-score [15]
COC(=O)c1c(CC[C@@H](CO)NC(=O)N[C@@H](Cc2ccccc2)Cn2cc(-c3ccccn3)nn2)oc(C(=O)N2CCOCC2)c1C(=O)OC	0.482	-0.239 (inactive)	0.475 (inactive)	0.138 (inactive)	-0.476 (inactive)	1.3 (inactive)	0.506 (inactive)	0.327 (inactive)	0.277	0.23	0.53 (inactive)	0.0134	-0.671	-2.7 (inactive)	0.101 (inactive)	0.0064 (inactive)
CO[C@H]1O[C@H](CO)[C@@H](OC(=O)Nc2ccc(Oc3ccccc3)cc2)[C@H](OC(=O)Nc2ccc3c(c2)OCO3)[C@@H]1OC(=O)Nc1ccc2c(c1)OCO2	-1.01	0.77 (inactive)	-0.949 (inactive)	0.0357 (inactive)	1.39 (inactive)	2.65 (inactive)	0.759 (inactive)	-0.0218 (inactive)	-0.793	0.222	0.23 (inactive)	0.863	-2.05	-6.43 (inactive)	0.126 (inactive)	0.561 (inactive)
CN(C)CCCCCCNC(=O)[C@@H]1C[C@@H]2C(=O)N3CCC[C@H]3C(=O)N2[C@@H]1c1ccc(O)cc1	-0.627	-0.732 (inactive)	-0.235 (inactive)	-1.7 (inactive)	1.82 (inactive)	-2.55 (inactive)	0.966 (inactive)	1.64 (inactive)	-0.198	0.117	2.98 (inactive)	0.929	0.199	0.647 (inactive)	-0.849 (inactive)	-0.147 (inactive)
O=C(NC1CC1)[C@@H]1c2ccccc2C(=O)N(C2Cc3ccccc3C2)[C@H]1c1ccc(CO)cc1	0.21	-0.009 (inactive)	0.475 (inactive)	-0.0711 (inactive)	0.196 (inactive)	0.397 (inactive)	0.223 (inactive)	0.722 (inactive)	0.543	-0.0044	0.456 (inactive)	0.657	-0.69	-1.14 (inactive)	-0.217 (inactive)	0.0084 (inactive)
CC=CC(O)C1C=CC2C(=O)N(C)C(=O)C2N1N(c1ccccc1)c1ccccc1 (centres undefined)	0.0376	0.554 (inactive)	-0.505 (inactive)	1.13 (inactive)	-0.531 (inactive)	0.823 (inactive)	-1.15 (inactive)	-0.321 (inactive)	-0.905	0.0116	0.212 (inactive)	0.414	0.0212	-0.125 (inactive)	0.341 (inactive)	0.365 (inactive)
COCCOC(=O)N1C(=O)[C@@]2(c3cc(C#CC4(O)CCCCCC4)ccc31)[C@H](C(=O)Nc1nc3ccccc3s1)[C@H]1C(=O)O[C@H](c3ccccc3)[C@H](c3ccccc3)N1[C@@H]2c1ccccc1OCCO	0.709	0.504 (inactive)	-1.15 (inactive)	-0.747 (inactive)	0.249 (inactive)	1.78 (inactive)	-0.632 (inactive)	0.635 (inactive)	-0.435	-0.0118	1.77 (inactive)	0.748	-1.43	2.95 (inactive)	0.203 (inactive)	0.693 (inactive)
CC(c1ccccc1)C(O)C1C=CC2C(=O)N(c3ccccc3)C(=O)C2N1Nc1ccccc1 (centres undefined)	-1.45	-0.652 (inactive)	-1.4 (inactive)	-0.191 (inactive)	0.67 (inactive)	0.0166 (inactive)	-0.0789 (inactive)	-0.565 (inactive)	-1.28	0.255	1.06 (inactive)	0.807	-0.417	-2.4 (inactive)	0.2 (inactive)	0.175 (inactive)
COC(=O)[C@@]1(Cc2ccccc2)[C@H]2c3cc(C(=O)N4CCCC4)n(Cc4ccc(O)c(OC)c4)c3C[C@H]2CN1C(=O)c1ccccc1	-1.82	1.93 (inactive)	-0.948 (inactive)	0.05 (inactive)	0.675 (inactive)	1.8 (inactive)	-1.12 (inactive)	-0.697 (inactive)	-2.74	0.224	0.469 (inactive)	-0.333	-1.32	-4.6 (inactive)	1.13 (inactive)	0.678 (inactive)
COc1ccc([C@H]2OC[C@@H]3CCC(=O)N32)cc1	0.219	0.242 (inactive)	0.526 (inactive)	-0.0915 (inactive)	-0.133 (inactive)	0.189 (inactive)	0.905 (inactive)	0.593 (inactive)	0.131	-0.199	0.467 (inactive)	0.394	0.401	0.119 (inactive)	-0.208 (inactive)	-0.183 (inactive)

From PubChem BioAssay
